Screening data deposited in PubChem BioAssay by National Center for Advancing Translational Sciences (NCATS).
Cruzain Triton = blocks cruzain activity in presence of Triton detergent; P25779; purified cruzain, Z-FR-AMC fluorescence, 0.01% Triton; Potency, µM, for inactives: max response, negative = inhibition, actives largely listed as inhibitors; hit rate 0.43% among 200,000;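 note: plate controls were neutral wells for no effect and buffer without enzyme for full effect; nearly all actives have a fitted effect of over 40% in size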
Target sequence (P25779 123-467 limits assumed): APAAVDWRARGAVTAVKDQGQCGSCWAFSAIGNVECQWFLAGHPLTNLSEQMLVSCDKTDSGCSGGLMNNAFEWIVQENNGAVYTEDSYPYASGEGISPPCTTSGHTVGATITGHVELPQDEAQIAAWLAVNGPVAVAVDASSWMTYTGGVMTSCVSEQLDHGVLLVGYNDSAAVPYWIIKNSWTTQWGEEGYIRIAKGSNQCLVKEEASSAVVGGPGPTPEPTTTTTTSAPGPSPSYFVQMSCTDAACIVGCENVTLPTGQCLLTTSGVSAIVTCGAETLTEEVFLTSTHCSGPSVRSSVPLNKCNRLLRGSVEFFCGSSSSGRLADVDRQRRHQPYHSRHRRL
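Z-FR-AMC hydrolysis (2 uM substrate) by cruzain (1.5 nM) monitored kinetically at ex 360/em 450 nm after 15 min room-temperature compound exposure; 0.01% Triton X-100, pH 5.5, 5 mM DTT.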
Cruzain noTriton = cruzain (T. cruzi) inhibition without detergent; hit rate 2.3% among 200,000; Potency, µM, for inactives: max response, negative = inhibition, most hits filed as inhibitors; purified cruzain, Z-FR-AMC fluorescence, no detergent;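 note: plate controls were enzyme without inhibitor for no effect and buffer without enzyme for full effect; nearly all actives have a fitted effect of over 40% in size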
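Purified cruzain at 1.5 nM, pre-incubated 15 min with compound at room temperature in 100 mM sodium acetate pH 5.5, 5 mM DTT, 0.00005% Triton X-100. Reaction started with 2 uM Z-FR-AMC; AMC fluorescence increase over 60 s gives rate.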
Active calls of the source: *; ? = inconclusive. Hits are enriched below; roughly 2.6% of the tested compounds scored in any of these assays. Calls come from the whole dose curve; as a rule, active = well fitted curve in the direction sought with a large enough effect; inconclusive = small, poorly fitted or top-dose-only effect, or another doubt; inactive = no such curve, though single readings can be large; an effect the other way counts as inactive or inconclusive. Potency is the fitted concentration of half-maximal effect.

SMILES	Cruzain Triton	Cruzain noTriton
CCOC(=O)c1oc2ccccc2c1NC(=O)COc1ccc(F)cc1	25%	13µM*
O=C(CNC(=O)c1cccc(F)c1)OCC(=O)N1CCCCC1	25µM*	?
CCOc1ccc(-c2cn(-c3ccc(OC)cc3)c(SCC(=O)Nc3ccccc3Cl)n2)cc1	0%	?
C[C@@H]1C(c2ccc(F)cc2)=NN(c2ccccc2)[C@H]1C(=O)N1CCOC1=O	-12%	-4%
CCC(=O)Nc1cccc(NC(=O)CSc2nnnn2C)c1	-6%	-1%
COc1cc(Nc2ncc3c(n2)CCN(Cc2cc(Br)cs2)C3)cc(OC)c1	-8%	25µM*
Cc1sc2nc(SCc3ccccc3)n(Cc3ccco3)c(=O)c2c1C	0%	?
O=C(CC(NC(=O)c1ccccc1Cl)c1ccccc1)NCCc1ccc(Cl)cc1 (stereo unspecified)	-1%	?
CCOc1ccc(N2C(=O)C3C(C2=O)C3(c2ccccc2)c2ccccc2)cc1 (stereo unspecified)	-5%	-10%
O=C(CN1CCSc2ccccc21)N1CCCCC1	-2%	8%
Oc1c(C(Nc2nc3ccccc3s2)c2ccco2)ccc2cccnc12 (stereo unspecified)	1%	7.9µM*
CSc1nc(N)c(C#N)c(-c2ccc(Cl)cc2)c1C#N	-4%	-14%
O=C(NCc1cccnc1)C1CCCN(S(=O)(=O)c2cccc3nsnc23)C1 (stereo unspecified)	-4%	0%
Cc1cccc(NC(=O)N[C@@H]2N=C(c3ccccc3)c3ccccc3N(CC(=O)c3ccccc3C)C2=O)c1	-2%	32µM*
O=C(Nc1ccc(O)c(-c2nc3ccccc3s2)c1)C1=COCCO1	-6%	2%
Cc1cc(C(=O)COc2cccc(-n3cnnn3)c2)c(C)n1-c1ccccc1	-7%	20µM*
CCOC(=O)c1c(C)n(S(=O)(=O)c2ccc(C)cc2)c2ccc(NS(=O)(=O)c3ccc(C)cc3)cc12	-2%	4µM*
CN[C@@H](C)[C@H](O)c1ccccc1	-6%	-6%
COc1cc(NC(=O)CSc2nc(C)c(C)c(C)n2)c(C)cc1[N+](=O)[O-]	-2%	5%
COc1ccc(Cn2nnnc2C(c2cccs2)N2CCN(c3ccc([N+](=O)[O-])cc3)CC2)cc1 (stereo unspecified)	-3%	32µM*
O=C(Nc1ccccc1)c1ccc(-c2ccc(Br)cc2)o1	-8%	-7%
O=c1ccc2c(O)c3ccoc3cc2o1	0%	13%
Cc1sc(NC(=O)Cc2ccc3c(c2)OCO3)nc1-c1ccc2c(c1)CCN2C(=O)c1ccc(F)cc1	-4%	6.3µM*
O=C(Cn1c(=O)n(Cc2nc(-c3ccccc3)no2)c(=O)c2cc3c(cc21)OCO3)Nc1cccc(C(F)(F)F)c1	1%	5µM*
Cc1c(NC(=O)CSc2nccn2C)c(=O)n(-c2ccccc2)n1C	7%	4%
SMILES	Cruzain Triton	Cruzain noTriton
C=CCN1C(=O)/C(=C\c2ccc(Cl)cc2)N=C1SCC(=O)NC1CCCCC1	1%	10µM*
CCCc1[nH]nc2c1C(c1cc(OC)cc(OC)c1)C(C#N)=C(N)O2 (stereo unspecified)	-4%	-3%
Cc1ccc(O)c(C(=O)c2cc(C#N)c(=O)n(CC3CCCO3)c2)c1 (stereo unspecified)	1%	-18%
COc1ccc(NC(=O)c2ccc(NC(=O)CCS(=O)(=O)c3cccs3)cc2)cc1	-3%	-18%
CCCc1[nH]nc2c1C(c1cccc(OC(=O)c3ccco3)c1)C(C#N)=C(N)O2 (stereo unspecified)	?	20µM*
COC(=O)N[C@H](CC(C)=O)c1cccc(C(F)(F)F)c1	1%	-11%
COCCNC(=O)c1ccc2c(c1)N(Cc1cc(C)ccc1C)C(=O)c1ccccc1S2=O (stereo unspecified)	-1%	?
CC(=O)c1ccc(NC(=O)c2nc(-c3ccccc3)n(-c3ccc(Cl)cc3)n2)cc1	-5%	13µM*
CSc1ccc(C2C3(C#N)C(N)=NC4(OCCO4)C23C#N)cc1 (stereo unspecified)	-1%	-4%
CCN(c1ccccc1)S(=O)(=O)c1ccc(Cl)c(NC(=O)Nc2ccc(Cl)cc2C#N)c1	-4%	-18%
COc1cccc(N(C(=O)c2ccco2)C(C(=O)NC2CCCC2)c2ccc(N(C)C)cc2)c1 (stereo unspecified)	-3%	-11%
CC(C)CSc1nnc2c(n1)[nH]c1ccccc12	-1%	-26%
CCOc1ccc2nc(N3C(=O)/C(=C/c4ccccc4)NC3=S)sc2c1	-2%	13µM*
Cc1ccc(N=C2NC(=O)/C(=C/c3cccs3)S2)cc1C	-6%	?
CCOc1cc(C(=S)N2CCC(O)CC2)ccc1OS(=O)(=O)c1ccc(Br)cc1	0%	?
Cc1ccc(CNC(=O)c2sc3ccc(S(=O)(=O)N4CCCCC4)cc3c2N)cc1	-7%	?
Cc1ccc(C(=O)N(c2ccc(C)cc2)S(=O)(=O)c2ccc(Cl)cc2)cc1	-2%	0%
CC(C)OCCCNc1ncnc2c1[nH]c1ccccc12	?	16µM*
O=C1c2cccc3cccc(c23)C(=O)N1OS(=O)(=O)c1ccccc1	-13%	0%
CCOC(=O)c1c(C)[nH]c(C(=O)CSc2ccccc2)c1C	0%	?
CCOc1ccccc1NC(=O)CCn1c(=O)oc2ccccc21	0%	-9%
Cc1nnc(NC(=O)CSc2nnc(Cc3cccn3C)n2-c2ccccc2)s1	-3%	0%
Clc1ccc(N=c2ssnc2Cl)cc1	-21%	-24%
CCOc1ccc(-n2c(SCC(=O)Nc3cc(OC)c([N+](=O)[O-])cc3C)nc3ccccc32)cc1	-2%	7.9µM*
CC(C)C(NS(=O)(=O)c1ccc2c(c1)oc(=O)n2C)C(=O)N1CCN(C2CCCCC2)CC1 (stereo unspecified)	-6%	-12%
SMILES	Cruzain Triton	Cruzain noTriton
Cn1nnc(NCc2cc(Br)ccc2OCc2cccs2)n1	-4%	32µM*
Cc1ccccc1-c1nc(SCC(=O)NCc2ccco2)c2c(=O)n(C)c(=O)n(C)c2n1	1%	-15%
COc1ccc(/C=N/NC(=S)Nc2ccccc2)cc1COc1ccc(F)cc1F	-5%	7.9µM*
Cc1ccc(NC(=S)N2CCN(c3ncccn3)CC2)c(C)c1	-3%	16%
Cc1ccccc1OCCn1c(CCNC(=O)C(C)(C)C)nc2ccccc21	-3%	?
CC(C)COP(=O)(c1ccc(N(C)C)cc1)C(Nc1ccccc1)c1ccccc1 (stereo unspecified)	-10%	8%
Cc1[nH]n(-c2ccccc2)c(=O)c1N=Nc1ccccc1C(=O)N1CCOCC1	-13%	?
c1ccc(-c2noc(-c3ccccc3-c3ccccc3)n2)cc1	-4%	-9%
O=C(N/N=C/c1ccc2c(c1)OCO2)C1COc2ccccc2O1 (stereo unspecified)	-4%	-10%
Cc1ccc(N2CC(C(=O)Nc3nnc(SCC(=O)Nc4cc(C)on4)s3)CC2=O)cc1 (stereo unspecified)	0%	7.9µM*
COC(=O)c1sc2cccc(F)c2c1S(=O)(=O)N1CCN(c2ccc(C)cc2C)CC1	-6%	?
O=C(Nc1ccc(-c2nc3ccccc3s2)c(O)c1)C1=COCCO1	16µM*	?
O=C(Nc1ccc(Cl)c(Cl)c1)Nc1nnc(CSc2ccccc2)s1	-1%	10µM*
Cc1ccccc1Cn1c(=O)n(CC2CCC(C(=O)N3CCOCC3)CC2)c(=O)c2sccc21 (stereo unspecified)	0%	0%
